# Compounds with a hit are over-represented: about 2.2% of the library has one in this group of screens.
# BaF3 tox: parental Ba/F3 cell viability inhibition, counter-screen for JAK2V617F inhibitor project, murine pro-B, CellTiter-Glo luminescence; CellTiter-Glo ATP luminescence; inhibition, % at 5.6 µM; 1.1% of 220,000 active;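 active means inhibition above a per-campaign cutoff, the mean inhibition of all tested compounds plus 3 SD, cut at about 27% in these data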;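 further: 0% = DMSO wells and 100% = JAK Inhibitor I control wells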
# Ba/F3 V617F tox: reduced viability of JAK2V617F-dependent Ba/F3 cells, primary screen, JAK2V617F inhibitor project, cell-based, Ba/F3 EpoR-JAK2V617F, luminescence; ATP luminescence; 1.1% of 220,000 active; inhibition, % at 5.6 µM;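 active means inhibition above the campaign mean plus 3 SD over all tested compounds, cut at about 24% in these data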;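 further: cytokine-independent growth of Ba/F3 cells driven by EpoR plus mutant JAK2; 0% = DMSO-treated cells and 100% = JAK inhibitor I control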
# APP transl inh: inhibitors of APP translation via 5'UTR reporter, primary screen, APP 5'UTR luciferase, SH-SY5Y cells. 0.82% of 190,000 active. inhibition, % at 2 µM. SH-SY5Y APP 5'UTR-luciferase reporter, luminescence. AID 1285, 2008;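 active means inhibition above a set limit, derived from the sample mean plus 3 SD, cut at about 45% in these data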
# KLF5 inhibitor: KLF5 expression inhibitors, primary screen, DLD-1 cells, luminescence; inhibition, % at 5 µM; 0.23% of 290,000 active; DLD-1 KLF5 promoter-luciferase reporter;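 active means inhibition above a per-plate limit of that plate's mean compound inhibition plus 3 SD, cut at about 60% in these data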;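 further: 0% = DMSO wells and 100% = LY294002 at 200 µM; higher means less KLF5 promoter-driven luciferase light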
# aSyn UTR inh: MLPCN primary screen, SNCA 5' untranslated region; alpha-synuclein 5'UTR reporter, inhibitor activity; inhibition, % (tested at 7.5 µM); 0.82% of 300,000 active; AID 1813, 2009; in the data active means inhibition above about 60%;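 further: H4 neuroglioblastoma cells stably carrying SNCA 5'UTR luciferase fusion; 0% = DMSO wells and 100% = positive control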
# IEC-6 tox: cytotoxicity in IEC-6 intestinal epithelial cells, primary screen, cytotoxicity control for KLF5 inhibitor project, cell-based, luminescence; 0.78% of 290,000 active; inhibition, % at 5 µM; AID 1825, 2009; IEC-6 cytotoxicity, luminescence viability; in the data active means inhibition above about 22%;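 further: 0% = plate median of test compound wells and 100% = cytotoxic reference compound wells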
# * marks the source's active call; other numbers are inactive results; . = not tested or not shown.
SMILES,BaF3 tox,Ba/F3 V617F tox,APP transl inh,KLF5 inhibitor,aSyn UTR inh,IEC-6 tox
O=C(Oc1nsnc1N1CCOCC1)c1ccccc1,6,1,53*,-13,-8,2
COC(=O)C(Cc1ccc(OC(=O)c2ccc(Cl)cc2)cc1)N1Cc2ccccc2C1=O (stereo not given),96*,2,-48,-45,-124,4
Cc1cc(N2CCN(c3nc(-c4ccc([N+](=O)[O-])cc4)cs3)CC2)c2ccccc2n1,0,-3,29,-26,66*,-7
O=C(N/N=C/c1ccco1)C1CC1c1ccccc1 (stereo not given),8,3,2,22,-2,5
O=C(NNC(=O)c1ccccc1C(F)(F)F)c1csc(N2CCOCC2)n1,.,.,.,-19,-1,6
O=C(CNC(=O)c1cccs1)N/N=C/c1c[nH]c2ccccc12,1,-2,-33,14,2,0
Nc1c(C(=O)c2ccccc2)sc2snc(SCC(=O)c3ccccc3)c12,95*,-4,-38,-30,-37,4
O=C1CC(c2cc(F)ccc2F)c2cc3c(cc2N1)CCC3 (stereo not given),2,3,84*,-21,25,17
Cc1ccc(-c2cc(N)nc(-c3ccccc3)c2)cc1,.,.,.,-62,-87,-1
CC(=O)CSc1ncnc2nc[nH]c12,33*,25*,4,-18,-2,13
O=C(NCc1cccnc1)C(=O)Nc1ccc2c(c1)OCO2,5,0,-2,-29,-32,-4
N#Cc1nc(COc2ccc(F)cc2)oc1N1CCC(Cc2ccccc2)CC1,-1,-2,66*,-42,5,1
O=C(O)c1cc(N/N=C/C=C/c2ccccc2)ccc1Cl,11,3,-179,-175,-179,0
CCCc1n(CC(O)COCC2CC=CCC2)c2ccccc2[n+]1C (stereo not given),66*,33*,-7,1,8,-2
CC(=O)Nc1ccc(S(=O)(=O)N(CCO)Cc2ccccc2)cc1,5,0,8,-24,2,-6
O=C(COC(=O)c1ccccc1C(=O)c1ccc(Cl)c([N+](=O)[O-])c1)NC1CC1,-5,-2,48*,-10,-23,-7
COc1ccc(-n2c(CCC(=O)O)ccc2-c2ccccc2)cc1,29*,18,-5,-34,-8,-8
COc1cc(SC)ccc1C(=O)N1CCN(c2ccccc2OC)CC1,20,13,14,36,24,31*
COc1ccc(C)cc1N=Nc1ccc(O)c2ncccc12,1,0,68*,6,68*,0
COC(=O)c1ccc2nc(NC(=O)CSCC(=O)OCC(=O)c3ccccc3)sc2c1,1,0,-70,-17,-73,-2
COc1cccc(C2(O)CCN(C(=O)C(C)C)CC2)c1,5,-3,.,5,3,10
Cc1ccccc1NC(=O)c1cnc2ccccn2c1=O,5,1,-104,-105,62*,6
CCOc1ccc(S(=O)(=O)N2Cc3ccccc3CC2C(=O)O)cc1 (stereo not given),4,-2,.,-9,6,0
O=C(CN(Cc1ccccc1)S(=O)(=O)c1ccccc1)N/N=C/c1ccc([N+](=O)[O-])cc1,95*,1,10,-16,8,-5
CCOc1ccc(CCN2C(=O)C(=O)N([C@H](CCCN(C)Cc3ccccc3)CNCc3ccccc3)C[C@@H]2C(C)C)cc1,.,.,.,.,-8,.
SMILES,BaF3 tox,Ba/F3 V617F tox,APP transl inh,KLF5 inhibitor,aSyn UTR inh,IEC-6 tox
Cc1c(C(=O)NCc2ccc3c(c2)OCO3)oc2ccc(Br)cc12,0,-5,8,-9,7,-1
Cc1ccc(C(=O)O/N=C/c2c(N3CCOCC3)n(C)c3ccccc23)cc1,3,-3,70*,8,77*,-4
COc1ccc(NC(=O)c2cc(-c3ccncc3)nc3ccc(Br)cc23)cc1OC,.,.,.,-11,19,4
CC(C)c1ccc2c(c1)CCC1C(C)(CN)CCCC21C (stereo not given),79*,96*,.,-19,97*,-2
COC(=O)CS(=O)(=O)c1cc(Br)cc2c1N(C(C)=O)CC2,93*,2,2,1,-17,2
C=CCN(c1cccc(C(F)(F)F)c1)S(=O)(=O)c1cccc(C(=O)OCC(=O)NCCC)c1,4,3,-19,-18,-1,8
COc1ccc(/C=C2\CN(Cc3ccccc3)C/C(=C\c3ccc(OC)cc3OC)C2=O)c(OC)c1,5,0,2,1,-68,-2
Brc1ccc(-c2c[n+]3c(n2-c2ccccc2)SCC3)cc1,59*,64*,.,-19,-22,2
CC(C)(CO)NCc1c(OCc2ccc(Cl)cc2)ccc2ccccc12,.,.,.,-22,-17,2
CC1Cc2ccccc2N1C1=CC(=O)CCC1 (stereo not given),66*,54*,-36,-14,-18,3
CC(Oc1ccc(Cl)cc1Cl)c1nc(-c2ccc(NC(=O)c3cccnc3)cc2)no1 (stereo not given),2,2,-6,-8,92*,-2
O=C(O)c1ccc2ccc3ccccc3c2c1,.,.,.,.,11,.
O=C1CCC(=O)N1CC(=O)N1CCCc2ccccc21,.,.,.,0,0,-2
CC1CCCCC1NCC#CCOc1ccc(Cl)cc1 (stereo not given),8,4,-3,-11,13,8
CCN(CC)S(=O)(=O)c1ccc(/C=C/C(=O)Nc2ccc(N3CCOCC3)cc2)cc1,0,4,.,48,7,-4
CN(C)CCn1c(=O)n(-c2cccc(Cl)c2)c(=O)c2c3c(sc21)CCCCC3,2,2,.,-5,-1,5
NC(=O)CCCn1c(C(=O)c2ccc(Cl)cc2)c2ccc([N+](=O)[O-])cc2[n+]1[O-],.,.,.,.,21,.
CC/C(=N/O)C(=O)c1ccc(Br)cc1,5,2,-13,-18,-13,-1
COc1cc(-c2nnc(SCC(=O)N(Cc3ccccc3)C(C)(C)C)o2)cc(OC)c1OC,96*,2,-2,-9,0,6
Cc1cc(C(=O)CCl)c(C)n1-c1cccc(S(=O)(=O)N2CCOCC2)c1,7,0,8,-16,-4,-1
COc1ccc(Cc2nnc(NC(=O)c3ccccc3F)s2)cc1,.,.,.,-22,-34,5
Cc1cc(C(=O)N/N=C/c2cccc3ccccc23)c(C)o1,.,.,.,-60,-62,6
CCc1ccc(/C=N/NC(=O)c2cc(-c3ccncc3)nc3ccccc23)s1,6,-4,91*,2,83*,9
COc1cccc(/C=N/Nc2ncnc3c2ncn3Cc2ccccc2)c1O,59*,71*,88*,12,102*,0
Cc1ccc(SCC(=O)Nc2ccc3c(c2)C(=O)N(C)C3=O)cc1,.,.,.,-32,-4,-2
COc1ccc(-c2nn(-c3ccccc3)cc2C(=O)NC(=S)Nc2cc(Cl)ccc2Cl)cc1,1,-1,.,-32,-8,-1
